# Test results taken from article PMC5540273 (PLoS ONE, 2017).
# What was measured:
# Conditions in all cases: concentration: 1 μM, replicates: in singlicate; n = 1
# AAK1 = system: AAK1
# ABL1-nonphosphorylated = system: ABL1-nonphosphorylated
# ABL1-phosphorylated = system: ABL1-phosphorylated
# ABL2 = system: ABL2
# ACVR1B = system: ACVR1B
# ACVR1 = system: ACVR1
# ACVR2A = system: ACVR2A
# ACVR2B = system: ACVR2B
# ACVRL1 = system: ACVRL1
# ADCK3 = system: T1, ADCK3
# T1 construct: gene CABC1
# ADCK4 = system: ADCK4
# AKT1 = system: AKT1
# AKT2 = system: AKT2
# AKT3 = system: AKT3
# ALK = system: ALK
# AMPK-alpha1 = system: T2, AMPK-alpha1
# T2 construct: gene PRKAA1
# AMPK-alpha2 = system: T3, AMPK-alpha2
# T3 construct: gene PRKAA2
# ANKK1 = system: ANKK1
# ARK5 = system: T4, ARK5
# T4 construct: gene NUAK1
# ASK1 = system: T5, ASK1
# T5 construct: gene MAP3K5
# 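Note: KINOMEscan kinase panel screen.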
SMILES,%Inh (AAK1) [%],%Inh (ABL1-nonphosphorylated) [%],%Inh (ABL1-phosphorylated) [%],%Inh (ABL2) [%],%Inh (ACVR1B) [%],%Inh (ACVR1) [%],%Inh (ACVR2A) [%],%Inh (ACVR2B) [%],%Inh (ACVRL1) [%],%Inh (ADCK3) [%],%Inh (ADCK4) [%],%Inh (AKT1) [%],%Inh (AKT2) [%],%Inh (AKT3) [%],%Inh (ALK) [%],%Inh (AMPK-alpha1) [%],%Inh (AMPK-alpha2) [%],%Inh (ANKK1) [%],%Inh (ARK5) [%],%Inh (ASK1) [%]
c1ccc(Oc2ccc(Nc3ccnc4cc(-c5ccc(CNCCN6CCOCC6)o5)ccc34)cc2)nc1 [GW567145],6,78,12,6,0,8,0,14,0,2,31,0,10,0,0,0,0,34,44,0
O=C(Nc1cccc(-c2nn3ncccc3c2-c2ccnc(Nc3ccccc3)n2)c1)c1c(F)cccc1F [GSK198271],17,60,6,42,0,21,0,25,0,3,31,0,16,0,38,12,15,69,38,0
O=C(Nc1cccc(Oc2ccc3nc(NC(=O)C4CC4)cn3n2)c1)c1ccccc1C(F)(F)F,45,100,90,79,0,0,16,34,0,3,12,0,0,0,22,0,3,1,0,0
COc1cc2c(cc1OCCN1CCNCC1)ncc1c3ccc(C#N)cc3[nH]c21,96.2,68,55,8,0,0,0,0,0,13,5,0,0,0,26,15,4,37,22,0
Clc1ccc(-c2nn3ncccc3c2-c2ccnc(Nc3ccc4c(c3)OCCO4)n2)cc1 [GW829116],0,61,7,0,28,0,14,54,4,16,90.4,13,0,0,0,0,0,0,0,0
CN(c1ccc(NC(=O)Nc2cc(C(F)(F)F)ccc2F)cc1)c1ccnc(Nc2ccc(S(N)(=O)=O)cc2)n1 [GW809893],9,98.1,75,98.5,1,0,0,14,4,0,7,17,11,9,73,27,19,78,1,0
O=C(NC1CCN(c2ccnc(Nc3ccc(F)cc3)n2)C1)c1cc2ccccc2s1 (centres unmarked) [GSK1379716],7,0,0,21,0,0,0,5,11,24,61,0,16,0,3,7,20,0,21,14
C[C@@H]1CC[C@@H](C(=O)Nc2ccccc2)CN1c1cc(-c2ccc3c(N)n[nH]c3c2)nc(N)n1 [GSK2286062],18,0,0,2,0,0,0,0,0,29,14,0,7,0,0,13,0,3,19,0
Cn1cc(-c2[nH]c3cc(NC(=O)[C@H](N)C4CCCCC4)cc4c3c2C=NNC4=O)cn1,99.5,95.7,97.5,30,3,58,81,44,0,0,0,60,45,36,91.3,94.1,81,95.7,92.2,0
Fc1ccc(-c2ncn(C3CCNCC3)c2-c2ccnc(Oc3ccc(-c4ccccc4)cc3)n2)cc1 [SB-245391],14,1,16,1,72,0,19,0,19,0,0,20,31,15,39,7,20,7,1,23
